Reference: PubChem BioAssay (EPA / NIEHS)
Records with an inconclusive call do not appear. Calls of active or inactive are those of the source. How the source made its calls: active means hit-call score of the fitted dose curve at least 0.9, where 1 is the maximum; inconclusive means response in the unintended direction; inactive means score below 0.9.

What follows are compounds tested against Estrogen receptor (Homo sapiens) (UniProt P03372) (assay: OT_ER_ERaERa_0480: Odyssey Thera (OT) 8-hour HEK293T Protein-Complementation Assay for Estrogen Receptor-alpha/-alpha Homodimer (AID 2283351);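 further: rise in fluorescence from reassembled reporter fragments on ERα LBD homodimer in nucleus or whole cell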).
Method in brief: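 Cells were treated for 8 hours, then imaged on a laser scanning plate cytometer. Complementation of reporter fragments fused to the human ERα ligand-binding domain (residues 310-547) in HEK293T gave fluorescence, and gain of signal over vehicle was fitted.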

Estrogen receptor (Homo sapiens), sequence (P03372 whole entry, looked up, the tested form may be a part): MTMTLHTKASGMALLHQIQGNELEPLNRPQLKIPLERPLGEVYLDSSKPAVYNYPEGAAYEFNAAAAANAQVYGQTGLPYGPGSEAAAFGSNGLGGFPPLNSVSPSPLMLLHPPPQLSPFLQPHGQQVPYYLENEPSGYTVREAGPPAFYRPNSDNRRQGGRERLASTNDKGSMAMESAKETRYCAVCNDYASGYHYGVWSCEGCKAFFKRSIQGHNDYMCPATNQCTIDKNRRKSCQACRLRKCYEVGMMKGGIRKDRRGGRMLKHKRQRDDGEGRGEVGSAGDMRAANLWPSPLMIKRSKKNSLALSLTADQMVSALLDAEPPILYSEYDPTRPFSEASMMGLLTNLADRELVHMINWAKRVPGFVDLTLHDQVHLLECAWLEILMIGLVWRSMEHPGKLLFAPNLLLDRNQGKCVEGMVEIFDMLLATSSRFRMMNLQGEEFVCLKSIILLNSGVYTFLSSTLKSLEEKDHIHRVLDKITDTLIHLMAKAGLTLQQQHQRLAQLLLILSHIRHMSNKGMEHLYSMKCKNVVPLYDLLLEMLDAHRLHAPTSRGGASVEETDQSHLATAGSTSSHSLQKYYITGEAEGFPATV

**Q.** How did the outcome turn out when [Cl-].[Cl-].[Hg+2] was run?
**A.** The outcome was “inactive”.

**Q.** CCC12COCN1COC2 was tested. Which outcome did it give?
**A.** The outcome was “inactive”.

**Q.** For Nc1ccc(N=Nc2ccccc2)cc1, which outcome is on record?
**A.** The outcome was “inactive”.

**Q.** Which outcome does the source give for O=C(Oc1ccc(Br)cc1)N1CCN2CCC1CC2 here?
**A.** The outcome was “inactive”.

**Q.** How did the outcome turn out when O=C(Nc1ccccc1)c1ccccc1I was run?
**A.** The outcome was “inactive”.

**Q.** How did the outcome turn out when CCCCCCCCCCCCCN1CC(C)OC(C)C1 (stereo not given) was run?
**A.** The outcome was “inactive”.

**Q.** For CCC[CH2][Sn]([Cl])([CH2]CCC)[CH2]CCC, which outcome is on record?
**A.** Its outcome is “inactive”.

**Q.** With CCCCCCCCn1sccc1=O as the compound, how does the outcome read?
**A.** The outcome was “inactive”.

**Q.** C[N+](C)(C)CC1CO1 (stereo not given) was tested. Which outcome did it give?
**A.** The outcome was “inactive”.

**Q.** Which AC50 does the source give for CC(C)COC(=O)c1ccccc1C(=O)OCC(C)C here?
**A.** The AC50 was 31.4 µM (active).

The compounds below were run against Estrogen receptor (Homo sapiens) + Estrogen receptor beta (Homo sapiens) (UniProt P03372+Q92731) (assay: OT_ER_ERaERb_0480: Odyssey Thera (OT) 8-hour HEK293T Protein-Complementation Assay for Estrogen Receptor-alpha/-beta Heterodimer (AID 2283352)).
Method in brief: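 Compound added to HEK293T cells carrying split-reporter-tagged ER-alpha and ER-beta LBDs, incubated 8 hours, then imaged by laser scanning cytometer. Signal rise in nucleus, or nucleus and cytoplasm, over vehicle was fitted in the positive direction.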

Estrogen receptor (Homo sapiens) + Estrogen receptor beta (Homo sapiens), sequence (P03372 whole entry, looked up): as the sequence (P03372 whole entry, looked up, the tested form may be a part) above
Estrogen receptor (Homo sapiens) + Estrogen receptor beta (Homo sapiens), sequence (Q92731 whole entry, looked up): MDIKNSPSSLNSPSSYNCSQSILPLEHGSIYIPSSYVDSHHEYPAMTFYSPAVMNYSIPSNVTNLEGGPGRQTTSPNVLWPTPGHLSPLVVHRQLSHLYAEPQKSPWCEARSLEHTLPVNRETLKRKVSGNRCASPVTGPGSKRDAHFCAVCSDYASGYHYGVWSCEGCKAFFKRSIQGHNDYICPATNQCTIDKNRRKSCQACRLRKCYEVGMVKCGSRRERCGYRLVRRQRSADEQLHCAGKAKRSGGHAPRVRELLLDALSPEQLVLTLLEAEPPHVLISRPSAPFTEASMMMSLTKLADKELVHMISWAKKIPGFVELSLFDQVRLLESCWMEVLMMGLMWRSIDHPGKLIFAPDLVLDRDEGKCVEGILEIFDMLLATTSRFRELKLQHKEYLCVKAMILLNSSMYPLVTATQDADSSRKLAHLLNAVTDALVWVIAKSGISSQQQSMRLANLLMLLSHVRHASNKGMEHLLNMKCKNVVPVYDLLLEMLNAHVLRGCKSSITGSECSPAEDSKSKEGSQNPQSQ

**Q.** With Nc1ccc(N=Nc2ccccc2)cc1 as the compound, how does the AC50 read?
**A.** Its AC50 is 29 µM (active).

**Q.** For CCCCCCCCCCCCCN1CC(C)OC(C)C1 (stereo not given), which outcome is on record?
**A.** The outcome was “inactive”.

**Q.** Which outcome does the source give for CCCCCCCCn1sccc1=O here?
**A.** Its outcome is “inactive”.

**Q.** With C[N+](C)(C)CC1CO1 (stereo not given) as the compound, how does the outcome read?
**A.** The outcome was “inactive”.

**Q.** CC(C)COC(=O)c1ccccc1C(=O)OCC(C)C was tested. Which AC50 did it give?
**A.** The AC50 was 17.2 µM (active).
